This is an account of results in PubChem BioAssay AID1209 (Sanford-Burnham Center for Chemical Genomics, 2008).

As a reminder, the inhibition is the change of the read-out against control, counted positive when it falls.

Screen size: about 190,000 compounds; about 810 (0.43%) were called active. The list comes from a sample in which actives are over-represented; it also holds similar structures and randomly drawn compounds. Values without a mark were called inactive. Rule as the data show it: active = inhibition above about 50%; inactive = the rest.

Mannose-6-phosphate isomerase (Homo sapiens), sequence (P34949 whole entry, looked up): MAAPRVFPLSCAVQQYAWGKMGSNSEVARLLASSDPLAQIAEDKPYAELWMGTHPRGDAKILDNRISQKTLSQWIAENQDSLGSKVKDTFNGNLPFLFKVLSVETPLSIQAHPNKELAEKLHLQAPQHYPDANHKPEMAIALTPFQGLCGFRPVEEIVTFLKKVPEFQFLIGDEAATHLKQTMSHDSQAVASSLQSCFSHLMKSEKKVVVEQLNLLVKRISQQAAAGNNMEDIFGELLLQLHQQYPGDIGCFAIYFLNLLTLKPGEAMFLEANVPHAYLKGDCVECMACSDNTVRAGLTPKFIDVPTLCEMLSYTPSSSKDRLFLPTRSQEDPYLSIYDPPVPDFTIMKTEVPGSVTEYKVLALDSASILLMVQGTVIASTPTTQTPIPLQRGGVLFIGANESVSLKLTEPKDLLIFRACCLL

The experiment concerns the target Mannose-6-phosphate isomerase (Homo sapiens) (UniProt P34949). The experiment in a line: MPI enzyme activity inhibition – biochemical, fluorescence intensity, coupled assay, primary screen (AID 1209).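 Also: plate controls were DMSO vehicle for no effect and wells lacking substrate for full effect.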 Particulars: purified PMI enzyme, at 20 µM, active compounds read high.
As for `Oc1ccc(/C=N/Nc2ccc(C(F)(F)F)cn2)cc1`, the inhibition was -2.8%.
Regarding `NS(=O)(=O)c1ccc(NC(=S)NCc2ccc(Cl)cc2)cc1`, the inhibition is 58.1% (active).
In the case of `O=C(c1cnn(-c2ccccc2)c1)c1ccccc1O`, the inhibition is 19.7%.
Take `O=C(Cc1ccc([N+](=O)[O-])cc1)Nc1cccc(C(F)(F)F)c1`: the inhibition was 23.4%.
For the compound `COc1ccc(NC(=S)Nc2cccc3cnccc23)cc1`, the inhibition is 64.2% (active).
The value for `Cn1c(-c2ccco2)n[nH]c1=S` was -5%; that for `CCCCCCC1CC(=O)NC(=S)N1` (stereo not given) was 4.8%.
On to `Cc1cccc(C)c1NC(=O)CSc1nnc([C@H](C)NC(=O)OC(C)(C)C)o1`, for which the inhibition is -1.6%.
Turning to `O=C(c1ccco1)N1CCN(c2nc(-c3ccc(F)cc3)cs2)CC1`, the inhibition was 5.4%.
The value for `Cc1c(C(=O)NN)sc(-c2ccccc2)c1C#N` was -23.8%; that for `COc1cc(/C=N/NC(=O)c2cc3ccccc3cc2O)ccc1OCCN1CCCCC1` was 73.9% (active).
In the case of `O=C(CSc1nccc(=O)[nH]1)Nc1ccc(F)c(Cl)c1` it was 1.7%; in that of `COC(=O)c1c(NC(=O)c2cccnc2)sc(C)c1C`, -4.9%; in that of `CCn1c(Cc2ccccc2)nnc1SCC(=O)Nc1cc(C)on1`, -6.5%.
Regarding `Cc1cccc(N=C2NC(=O)c3cc([N+](=O)[O-])ccc32)c1`, the inhibition is -1.4%.
On to `CC(=O)c1ccc(Nc2cc(C)nc3ccc(C)cc23)cc1`, for which the inhibition is 11.3%.
`NC(=O)COC(=O)c1c2c(nc3ccccc13)CCCC2`: the inhibition is -8.6%.
In the case of `Cc1c(N2C(=O)/C(=C3/C(=O)N(C)c4ccccc43)SC2=S)c(=O)n(-c2ccccc2)n1C` it was 11.1%; in that of `COc1ccc(C)cc1NC(=O)C(Sc1nnc2ccccn12)c1ccccc1` (stereo not given), -1%.
The value for `CCOC(=O)c1ccc(N=C2NC(=O)CS2)cc1` was 10.2%; that for `CCn1c(N)c(C(=O)NC)sc1=S` was 67.3% (active); that for `NCCCC[C@@H]1NC(=O)[C@H](CCC(=O)O)NC(=O)c2cc([N+](=O)[O-])cc(I)c2OCC[C@@H](C(N)=O)NC1=O` was -36.4%.
The value for `CCOc1cc(NC(=O)CCl)c(OCC)cc1NC(C)=O` was -3.2%.
Turning to `Cc1nc2sc(C(c3cccc(F)c3)N3CC(C)OC(C)C3)c(O)n2n1` (stereo not given), the inhibition is -12.7%.
Take `COc1cc(C(=O)OCC(=O)Nc2c(F)c(F)c(F)c(F)c2F)cc(OC)c1OC`: the inhibition is -2.4%.
In the case of `O=C1NN=C(c2ccccc2)CC1c1ccc(Cl)cc1Cl` (stereo not given), the inhibition was 4.2%.
Take `CCC(C)(C)NC(=O)C(c1ccco1)N(C(=O)c1csnn1)c1cccc(F)c1` (stereo not given): the inhibition was -1.3%.
In the case of `COCc1[nH]nc2c1C(c1cc(OC)c(O)c(OC)c1)C(C#N)=C(N)O2` (stereo not given) it was 53.8% (active); in that of `CCOc1ccc(OCCn2c(=S)[nH]c3c(N)ncnc32)cc1`, 11%; in that of `Oc1ccc(/C=N\Nc2cc(N3CCOCC3)nc(N3CCOCC3)n2)c(O)c1`, 32.2%.
In the case of `Cc1cccc(N2C(=O)SC(SC(=Nc3ccccc3)Nc3ccccc3)C2=O)c1` (stereo not given) it was 52.5% (active); in that of `CCCNC(=O)COC(=O)c1ccccc1OCC(=O)Nc1ccc(Br)cc1`, -10.2%; in that of `COc1ccc(-n2nc(C(=O)NCC(=O)NCc3ccco3)c3ccccc3c2=O)cc1`, 0.1%.
In the case of `NS(=O)(=O)c1ccc(NCc2c(F)cccc2Cl)cc1`, the inhibition is -1.9%.
The value for `NC(=S)N/N=C/c1cc([N+](=O)[O-])ccc1Cl` was -2.2%; that for `CCOC(=O)C1=C(C)Nc2ccccc2N=C1NC(=O)/C=C/c1ccc(OC)cc1OC` was 19.3%.
The value for `CN(Cc1ccno1)Cc1cn(C)nc1-c1ccc(Oc2ccccc2)cc1` was 26.3%; that for `COc1cccc(CNc2ccc(N3CCCCC3)cc2)c1OC` was 65.1% (active).
The value for `Oc1c(C(c2ccccc2Cl)N2CCCC2)ccc2cccnc12` (stereo not given) was 32.1%; that for `CCN(CC(=O)NCc1ccc(F)cc1)Cc1cc(=O)n2ccsc2n1` was -30.2%; that for `COc1ccc(C(=O)N/N=C(/C)c2cccc(NC(=O)C(F)(F)F)c2)cc1` was 0.4%.
`CCOc1cc(C(=S)N2CCOCC2)ccc1OC`: the inhibition is 3.4%.
As to `O=C(NNC(=S)Nc1ccccc1)c1cccs1`, the inhibition was -13.9%.
As to `C=CCOc1ccc(CNc2ccc3[nH]c(=O)[nH]c3c2)cc1OC`, the inhibition was 81.1% (active).
In the case of `Cc1c(C(=O)N2CCN(c3ccccc3F)CC2)sc2ncn(CC(=O)N3CCOCC3)c(=O)c12` it was -1.6%; in that of `CC(C(=O)Nc1ncccn1)(c1ccccc1)c1ccccc1`, 0.1%; in that of `Nc1ccn(Cc2ccc(F)cc2)n1`, -1.5%.
Consider `Clc1ccc(/C=N/Nc2ccccn2)cc1`, for which the inhibition is -8.3%.
In the case of `Cc1cc(C)cc(NC(=S)N2CCN(c3ccc(F)cc3)CC2)c1` it was 10%; in that of `O=C(CCc1ccc(S(=O)(=O)N2CCOCC2)cc1)N/N=C/c1ccc(F)cc1F`, 4.8%; in that of `COCCNC(=O)NC1(C(F)(F)F)Oc2ccc(Cl)cc2O1` (stereo not given), 22.5%.
The value for `O=C(CN1CCN(c2ccccc2)CC1)Nc1ccc(-n2cnnn2)cc1` was 108% (active).
Consider `CCC(=O)c1c[nH]c(C(=O)NCCCn2ccnc2)c1`, for which the inhibition is 10.2%.
Consider `Cc1ccc2nc(N(CCCN(C)C)C(=O)COc3ccc(Cl)cc3)sc2c1`, for which the inhibition was -9.9%.
In the case of `COc1cc(C(=O)ON=C2C=C(C)C(=O)C(C)=C2)cc(OC)c1OC` it was 31.7%; in that of `O=C(OCC(CO)OC(CO)n1ccc(=O)[nH]c1=O)c1ccccc1` (stereo not given), 7.7%.
In the case of `O=C(NNC(=O)C1C2CCC(C2)C1C(=O)O)c1cccc(Cl)c1` (stereo not given) it was -7.9%; in that of `O=C1CN(CC(=O)Nc2ccc(SC(F)F)cc2)CCN1`, 2.5%.
The value for `COc1ccc(C(O)Cc2nc3ccccc3n2C)cc1OC` (stereo not given) was -8.6%.
For `CCOc1cc(CNc2ccc(N3CCOCC3)cc2)cc(Br)c1OCC`, the inhibition is 6.4%.
As to `CCCCNc1nc(=S)[nH]c2cc(OC)c(OC)cc12`, the inhibition is -4.5%.
In the case of `CC1=C(CC(=O)c2ccc(Cl)cc2)C(=O)c2ccccc2C1=O`, the inhibition is -15.5%.
In the case of `CN(C)c1ccc(/C=N/NC(=O)c2nonc2N)cc1[N+](=O)[O-]` it was 12.7%; in that of `COc1ccccc1C1C(C(C)=O)=C(O)C(=O)N1CCc1ccccc1` (stereo not given), 4.1%; in that of `C=CCSc1nc2sc3c(c2c(=O)n1CC)CCc1ccccc1-3`, 71.8% (active).
For the compound `COc1ccc(NS(=O)(=O)c2ccc(N3CCCC3)c(NC(=S)Nc3cccc(S(=O)(=O)N(C)C)c3)c2)cc1`, the inhibition is 69.9% (active).
The value for `O=C(c1cccnc1)N1CCN(c2ccc(Cl)cc2)CC1` was -6.6%.
For `S=C(Nc1ccc(Cl)cc1)Nc1ccc2cn[nH]c2c1`, the inhibition is 23.6%.
In the case of `Oc1ccc(-c2cn3c(n2)SCC3)cc1` it was -8.6%; in that of `O=C(O)CS(=O)(=O)CC(=O)NCc1cccc(C(F)(F)F)c1`, -2.8%; in that of `O=[N+]([O-])c1c(NCCO)cc(N2CCN(Cc3ccc4c(c3)OCO4)CC2)c2nonc12`, 55.4% (active).
As to `CCOc1cc(CNc2ccc(N3CCCC3)cc2)cc(Cl)c1OC`, the inhibition is 83% (active).
Take `Cc1ccc(-n2c(N)c(C(=O)N3CCOCC3)sc2=S)cc1`: the inhibition is 36.2%.
Turning to `Cc1cccc(Oc2c([N+](=O)[O-])c(=O)n(C)c3ccccc23)c1`, the inhibition is 76% (active).
Regarding `CC(C)(C)C1=CC(=Nc2ccccc2N)C=C(C(C)(C)C)C1=O`, the inhibition is -7.3%.
In the case of `O=C(COc1ccccc1)NCC(=O)Nc1ccc(S(=O)(=O)NCc2ccco2)cc1`, the inhibition was 9.9%.
Consider `NS(=O)(=O)c1ccc(CCNC(=O)c2ccc3nc4ccc(Cl)cc4c(=O)n3c2)cc1`, for which the inhibition is -11.6%.
On to `COc1ccc(N(C)C(=O)Nc2ccc3c(c2)nnn3C)cc1`, for which the inhibition was 15.5%.
In the case of `CCS(=O)(=O)N1CCC(C(=O)NCc2cccnc2)CC1` it was 4.6%.
The value for `COc1ccc(Nc2nc3[nH]c(=O)cc(O)c3s2)cc1` was 50.2% (active); that for `COc1ccc(CCNC(=O)CN2CCN(c3cccc(C(F)(F)F)c3)CC2)cc1` was 3.1%; that for `CCOC(=O)c1c(C2COc3ccccc3O2)csc1NC(=O)c1ccccc1` (stereo not given) was 15.6%.
In the case of `O=C(O)CSc1ncccn1` it was -18.2%; in that of `NCc1oc(-c2ccccc2)cc1C(=O)O`, -55.4%; in that of `O=C(CS(=O)(=O)c1cn(Cc2cccc(F)c2)c2ccccc12)N1CCOCC1`, 5.3%.
Turning to `CC(=O)c1cc(NC(=O)c2ccc([N+](=O)[O-])cc2)c(=O)oc1C`, the inhibition was -41%.
The value for `COc1ccc(OC)c(N=C(N)N=C(N)N)c1` was 2.9%.
`O=C(CNC(=O)c1ccc(S(=O)(=O)N2CCCC2)cc1)N/N=C/c1ccc(Cl)cc1Cl`: the inhibition was 9.4%.
In the case of `COc1cc(C(=O)O/N=C2/C=CC(=O)C(C)=C2C)cc(OC)c1OC` it was 35.6%.
In the case of `CCOC(=O)C1CCN(Cc2ccc(OC)c(C)c2OC)CC1` it was -4.3%; in that of `Cc1ccc(C(=O)c2ccccc2C(=O)OCC(=O)NCC2CCCO2)cc1` (stereo not given), 1.4%; in that of `CCCn1c(NCc2ccco2)nc2c1c(=O)n(C)c(=O)n2C`, -8.2%.
The value for `CN1CCc2cccc3c2[C@H]1Cc1ccc(O)c(O)c1-3` was 79.7% (active); that for `COc1cccc(/C=N/N2CCOCC2)c1O` was 4.9%; that for `COC(=O)C1=NN(c2ccccc2)C2(S1)SC(C(C)=O)=C(C)N2c1ccccc1` (stereo not given) was 9.2%.
